# Screens deposited in PubChem by National Center for Advancing Translational Sciences (NCATS).
# Only some compounds are listed: those with a hit (about 3.3% of all), similar ones and a draw of the others.
# HttQ103 aggreg = reduces HttQ103-GFP aggregates in PC12 cells | PC12 HttQ103-GFP aggregates, Acumen cytometry, 40 h | Potency, µM (titrated, usually from 46.1 µM), hits mostly inhibitors | 220,000 compounds, 1.1% hits | AID 1688; further: nearly all actives have a fitted effect of over 60% in size
#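 Steps: seed 1500 PC12 HTTQ103-GFP cells/well; add tebufenozide, 100 nM final; add compound titration; add ATPLite reagent; quantify GFP aggregates by laser scanning cytometry.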
# IMPase inh = cell-permeable inhibitors of inositol monophosphatase (IMPase); 120,000 tested, under 10 active; CHO-M1 cells, IP1 accumulation, HTRF TR-FRET ratio; inhibition (IP1 accumulation), % at 46.1 µM; active means well fitted curve in the direction sought with a large enough effect in the signal ratio, not every such curve was filed as active; inconclusive means small, poorly fitted or top-dose-only effect, or a change in a side signal; inactive means no such curve, though single readings can be large or run the other way; the % refers to the signal ratio;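 further: cells stimulated with carbachol in lithium chloride buffer; higher means more IMPase inhibition seen as more IP1 and lower FRET ratio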
# Target sequence (P97697 whole entry, looked up): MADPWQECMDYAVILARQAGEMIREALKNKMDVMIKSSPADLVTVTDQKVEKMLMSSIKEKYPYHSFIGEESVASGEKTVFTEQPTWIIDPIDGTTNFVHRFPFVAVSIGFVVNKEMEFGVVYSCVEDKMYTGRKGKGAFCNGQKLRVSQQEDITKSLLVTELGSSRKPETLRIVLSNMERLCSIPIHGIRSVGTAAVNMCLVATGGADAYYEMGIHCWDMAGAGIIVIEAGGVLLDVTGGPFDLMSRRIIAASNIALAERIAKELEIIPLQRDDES
#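 Carbachol-driven Gq signalling in CHO-M1 cells (2000/well) generates IP1. Compounds that block IMPase raise IP1 and so reduce the FRET signal from Eu-anti-IP1 and d2-IP1 after a 10 min room-temperature lysis.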
# PNC assembly inh = inhibitors of perinucleolar compartment assembly; PC3M PTB-GFP, PNC prevalence imaging, 16 h; hits give low values; 140,000 compounds, 3.1% hits; activity change (PNC), negative = inhibition, % at 10 µM;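 active means readout at or below -70, meaning at least 70% loss of cells showing the perinucleolar compartment, a nuclear body marking cancer cells; inconclusive means readout between -30 and a set limit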
#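 Read-out is percentage of cells bearing a perinucleolar compartment, from automated 20x imaging of fixed, Hoechst-stained PC3M PTB-GFP cells. Cells were seeded 4 h, then exposed 16 h to compound (23 nl of library stock) in duplicate plates.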
# ALOX12 inhib = inhibitors of human 12-lipoxygenase (ALOX12) | Potency, µM (titrated, usually from 57.1 µM), usual class: inhibitors | 150,000 compounds, 0.12% hits | purified 12-hLO, xylenol orange hydroperoxide absorbance | AID 1452; further: nearly all actives have a fitted effect of over 55% in size
#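 Hydroperoxide formation by human 12-lipoxygenase from 40 uM arachidonic acid was followed colorimetrically via ferric-xylenol orange complex, using the 573/405 nm absorbance ratio. Enzyme concentration was 150 nM, with 30 min reaction at room temperature.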
# NPSR antagonist = blocks cAMP signaling of the human neuropeptide S receptor | Q6W5P4 | CHO-NPSR cells, cAMP TR-FRET, antagonist mode | Potency, µM (series often up to 38.3 µM), actives largely listed as inhibitors | 220,000 compounds, 1% hits | AID 1461; further: nearly all actives have a fitted effect of over 50% in size
# Target sequence (Q6W5P4 whole entry, looked up): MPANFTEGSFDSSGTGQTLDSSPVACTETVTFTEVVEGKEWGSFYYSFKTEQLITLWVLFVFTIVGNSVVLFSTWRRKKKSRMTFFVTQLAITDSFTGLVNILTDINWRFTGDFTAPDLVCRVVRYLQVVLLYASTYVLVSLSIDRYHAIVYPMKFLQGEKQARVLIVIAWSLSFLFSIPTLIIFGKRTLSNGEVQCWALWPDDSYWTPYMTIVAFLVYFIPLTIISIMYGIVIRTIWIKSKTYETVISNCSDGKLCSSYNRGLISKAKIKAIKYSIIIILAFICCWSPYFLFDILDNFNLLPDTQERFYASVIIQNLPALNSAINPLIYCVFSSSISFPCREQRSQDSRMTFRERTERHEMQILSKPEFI
# HTT cytoprotect = Huntington cell model cytoprotection by ATP luminescence; PC12 HTT-Q103 induced, cytoprotection, ATP luminescence, 40 h; Potency, µM (top dose mostly 56.4 µM), usual class: activators; 230,000 compounds, 0.14% hits; AID 1471; further: nearly all actives have a fitted effect of over 45% in size
#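 Stable PC12 Q103-GFP cells in serum-supplemented, phenol red-free DMEM; induction by tebufenozide at 100 nM final; compound dose series; cell viability quantified luminescently from ATP.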
# Hits are given with their value; i = inactive; ? = inconclusive; nt = no result given; [ ] = remark or other dose. Unless noted, the call rests on the fitted dose curve; in most records, active means well fitted curve in the direction sought with a large enough effect; inconclusive means small, poorly fitted or top-dose-only effect, or another doubt; inactive means no such curve, though single readings can be large; an effect the other way counts as inactive or inconclusive.
SMILES,HttQ103 aggreg,IMPase inh,PNC assembly inh,ALOX12 inhib,NPSR antagonist,HTT cytoprotect
Oc1c(C(Nc2ccccn2)c2cccnc2)cc(Cl)c2cccnc12 (stereo not drawn),7.1µM,nt,i,i,i,i[10 µM]
COc1cc2c(cc1NC(=O)CSCC(=O)O)oc1ccccc12,i,i,-127,i,i,i
CCC1CCc2nc3sc(C(=O)Nc4cccc(F)c4)c(N)c3cc2C1 (stereo not drawn),nt,i,nt,nt,nt,nt
CCOC(CC(=O)NNC(=O)c1c(-c2c(Cl)cccc2Cl)noc1C)OCC,i[9.22 µM],nt,nt,nt,i,i[10 µM]
Cc1ccccc1CNc1ncnc2c1ncn2[C@@H]1O[C@@H](CO)[C@H](O)[C@@H]1O,nt,i,nt,i,nt,i[1.9 µM]
CC1=C(C#N)C(c2cn(-c3ccccc3)nc2-c2cccs2)C(C#N)=C(C)N1,i,i,-95,i,i,i
Cc1ccccc1C(=O)NC1CCN(Cc2nnnn2Cc2ccc(F)cc2)CC1,i,i,?,i,i,i
COC(=O)/C(=C/c1cn(C(C)=O)c2ccccc12)[N+](=O)[O-],i[9.22 µM],nt,nt,nt,i,i[10 µM]
O=C(Nc1cnn(Cc2ccc(F)cc2)c1)c1cnccn1,i,i,-129.2,i,i,i[10 µM]
O=C(Oc1cccc2cccnc12)c1ccco1,i,i,i,i,i,i[10 µM]
Cc1ccc(-c2noc(CCC(=O)NCc3ccco3)n2)cc1,i,i,i,i,i,i
CC(=O)NC1C(=O)N=C(SCC(=O)NCc2ccccc2)NC1=O (stereo not drawn),i,i,-100,i,i,i[10 µM]
COC(=O)c1sc(N2C(=O)c3oc4ccccc4c(=O)c3C2c2ccc(O)cc2)nc1C (stereo not drawn),nt,i,nt,nt,nt,nt
Cc1cc(/C=C2\Sc3ccccc3N2C)cc(C)[n+]1CC1CCCO1 (stereo not drawn),2.82µM,nt,nt,nt,i,i[10 µM]
CCOc1ccc(NC(=O)c2ccccc2NS(=O)(=O)c2ccc(F)cc2)c([N+](=O)[O-])c1,11µM,nt,i,i,i,i[10 µM]
Cc1ccccc1CN1C[C@@H]2C[C@@H](c3cnc(N4CCOCC4)s3)N3CCC[C@@]23C1=O,2.5µM,nt,nt,nt,i,i[10 µM]
NC(=O)NNc1cccc(Cl)n1,i,nt,nt,nt,i,i
O=C(O)c1cc(-c2ccc3c(c2)OCO3)nc2ccc(Br)cc12,i[9.22 µM],nt,nt,nt,6.31µM,i[1.9 µM]
O=C(Nn1cc(C(=O)Nc2ccccc2F)c2ccccc2c1=O)c1cnccn1,?,nt,nt,nt,i,i
Cc1oc(CC(C)C)cc1C(=O)NCCCC(=O)O,?,nt,nt,nt,i,5.6µM
CCCCCCCCCCOC(=O)c1csc2nnsc12,i,i,-100,i,i,?
CC(=O)N=c1sc2ccccc2n1C,i,i,i,i,i,i
N=c1c2c(-c3ccccc3)c(-c3ccccc3)n(Cc3ccco3)c2ncn1Cc1ccco1,11µM,i,i,i,10µM,i
CCn1nc(C)c(NC(=O)/C=C/c2cnn(C)c2)c1C,i,i,i,i,i,i
CC1(C)CC(=O)C(N=Nc2cc(S(=O)(=O)N3CCOCC3)ccc2Cl)=C(O)C1,i[9.22 µM],nt,nt,nt,i,i[10 µM]
SMILES,HttQ103 aggreg,IMPase inh,PNC assembly inh,ALOX12 inhib,NPSR antagonist,HTT cytoprotect
CCOC(=O)c1cnc2ccc(OC)cc2c1NCCc1ccccc1,nt,i,nt,nt,nt,nt
O=c1c(-c2cc(F)cc(F)c2)nc2cnc(N3CCOCC3)nc2n1Cc1ccc(F)cc1,nt,nt,nt,nt,nt,i
CCCn1c2c(c(O)c(C(=O)NC)c1=O)CCCC2,i,i,i,i,i,i[0.074 µM]
N#Cc1c(N)c(C(=O)c2ccccc2)n2c1CCCC2,i,i,i,i,i,i[10 µM]
O=C(O)CCC(=O)Nc1nnc(C(F)(F)F)s1,i,i,?,i,i,i
O=C(N/N=C/c1cn(-c2ccccc2)nc1-c1cccs1)c1ccc(Cl)cc1,11.2µM,nt,i,i,i,i[10 µM]
CCCc1nn(-c2cc(Cl)ccc2OC)c2c1C(=O)CCC2,i,i,-97.3,i,i,i
Cc1noc(C)c1C(=O)N1CCC2(CCCN(c3ccccn3)C2)CC1,nt,nt,nt,i,nt,?
CN(C)S(=O)(=O)n1cnc(-c2ccccc2)c1-c1ccccc1,i,i,-117.5,i,i,i[1.9 µM]
C=CCN1C(=O)C(CC(C)C)NC1=S (stereo not drawn),i,nt,nt,i[0.00818 µM],nt,i
O=C(Nc1ccccc1)N1CCC2(CC1)CCN(C(=O)c1cnccn1)CC2,nt,nt,nt,i,nt,3.5µM
O=C(c1ccccc1)N1CCN(Cc2ccccc2)CC1,i,i,-100,i,i,i[10 µM]
CCOC(=O)c1c(C)n(S(=O)(=O)c2ccc(C)cc2)c2ccc(NS(=O)(=O)c3ccc(C)cc3)cc12,nt,i,nt,nt,nt,nt
Cc1nc(CCNC(=O)Cc2ccc(F)cc2)cs1,i,i,i,i,i,i[10 µM]
Cc1[nH]n(-c2ccccc2)c(=O)c1/C=N/O,?,i,i,i,i,i
O=C(O)CC[P+](c1ccccc1)(c1ccccc1)c1ccccc1,nt,nt,nt,i[11.4 µM],nt,i[10 µM]
CC(=O)Nc1ccc(S(=O)(=O)N2CCc3nc(COc4ccccc4)c4c(c3C2)CO[C@@H](C)C4)cc1,nt,nt,nt,i[11.4 µM],nt,i[10 µM]
O=c1c([N+](=O)[O-])c(N2CCCCC2)c2ccccc2n1-c1ccccc1,i,i,i,i,i,i[10 µM]
O=C(O)CSc1nnc(CNc2ccc(F)cc2)n1-c1ccccc1,i[9.22 µM],nt,nt,nt,i,i[10 µM]
N/C(Cc1ccc(Cl)cc1Cl)=N\OC(=O)Cc1cccs1,i,nt,-123.8,i,i,nt
O=C(c1cccc(F)c1)N1CCC[C@@]2(CCN(Cc3ccccc3)C2)C1,nt,nt,nt,i,nt,?
COc1ccc(/C=N/Nc2nnc(-c3ncc[nH]3)c3ccccc23)cc1,?,i,i,i,i,i
COc1ccc(-c2nc(C)sc2CC(=O)O)cc1,i,i,-100.0,i,i,i[10 µM]
Cc1onc(-c2c(F)cccc2Cl)c1C(=O)Nc1ccc(S(=O)(=O)Nc2ncccn2)cc1,i,i,-123.3,i,i[7.67 µM],i[10 µM]
C[N+]1=C(/C=C/Nc2ccccc2Cl)C(C)(C)c2ccccc21,13µM,nt,?,i,i,i[10 µM]
SMILES,HttQ103 aggreg,IMPase inh,PNC assembly inh,ALOX12 inhib,NPSR antagonist,HTT cytoprotect
O=C(NCCC1=CCCCC1)c1ccc2c(c1)N(Cc1ccccc1)C(=O)CS2,i[9.22 µM],i,-84,i,?,i
Oc1cccc(/C=N/c2c(-c3ccco3)nc3ccccn23)c1,i,i,i,i,10µM,i
O=C(Nc1nccs1)c1cnccn1,i,i,-100.0,i,i,i[10 µM]
CCCC(=O)NNc1c2ccccc2nc2ccccc12,i,nt,i,i,i,i[10 µM]
Cc1cc2cc(CNS(=O)(=O)c3ccc4ccccc4c3)ccc2n1C,i,i,-102,i,?,i[10 µM]
CCOC(=O)CN1C(=O)C(O)=C(C(C)=O)C1c1ccc([N+](=O)[O-])cc1 (stereo not drawn),i[9.22 µM],i,-110.7,i,i,i
